The panel holds about 79,000 compounds, 15% with a hit somewhere; the sample as a whole holds those more often. Values without a mark were called inactive. Active and inactive are the calls of the source. No stated cut-off is given here; in the data, active means growth inhibition above about 70%; inactive means the rest.

Assay [1] can be described thus: NCI Yeast Anticancer Drug Screen. Data for the rad50 strain (AID 155).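 Further: 0% = growth of vehicle-only cultures of the same strain.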 The conditions noted are these: S. cerevisiae rad50 strain growth inhibition; at 50.0 µM; active compounds read high. Summed up: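 DNA repair mutant yeast, compound exposure, growth read-out; inhibition is taken relative to vehicle.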
The nature of assay [2]: NCI Yeast Anticancer Drug Screen. Data for the mec2-1 strain (AID 157). Conditions: S. cerevisiae mec2-1 strain, at 50.0 µM, active compounds read high. Summed up:
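Yeast mec2-1 mutant treated with compound. Readout: growth inhibition vs vehicle controls.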

Assay [3] can be described thus: NCI Yeast Anticancer Drug Screen. Data for the sgs1 mgt1 strain (AID 161).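 Further: 0% = growth of cultures given vehicle only.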 Conditions: S. cerevisiae sgs1 mgt1 strain, at 50.0 µM, active compounds read high. In short, it runs like this: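 Genetically altered yeast, compound exposure, growth inhibition relative to vehicle.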
Assay [4] can be described thus: NCI Yeast Anticancer Drug Screen. Data for the cln2 rad14 strain (AID 165).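 Further: 0% = growth equal to vehicle treated cultures.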 Conditions: S. cerevisiae cln2 rad14 strain, at 50.0 µM, active compounds read high. Summed up: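 cln2 rad14 yeast strain; compound exposure; growth inhibition read vs vehicle controls.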
Assay [5] can be described thus: NCI Yeast Anticancer Drug Screen. Data for the bub3 strain (AID 167). Conditions: S. cerevisiae bub3 mutant strain, at 50.0 µM, active compounds read high. In short, it runs like this:
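In this screen, a yeast mutant lacking normal mitotic checkpoint function is challenged with compound. Relative growth versus vehicle gives the inhibition value.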

The nature of assay [6]: NCI Yeast Anticancer Drug Screen. Data for the mlh1 rad18 strain (AID 175). Conditions: S. cerevisiae mlh1 rad18 strain growth inhibition; at 50.0 µM; active compounds read high. Summed up:
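Yeast w/ defined DNA-repair lesions; compound exposure; growth vs vehicle controls → % inhibition.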

On to `CCCC(=O)OC1C(CO)OC(n2cc(F)c(=O)[nH]c2=O)C1F` (stereo not drawn), for which the growth inhibition in assay [1] is -7.85%; in assay [2], 6.4%; in assay [3] it was -8.6%; in assay [4] it was -15.7%; in assay [5], 3.75%; in assay [6], -17.8%.
Turning to `COc1ccc(-c2oc3cc(OC)c(OC)c(OC)c3c(=O)c2O)cc1O`, the growth inhibition in assay [1] is 62.5%; in assay [2], 50.5%; in assay [3], 77.6% (active); in assay [4], 44.8%; in assay [5], 65.4%; in assay [6], 70.2% (active).
As to `Cc1cc(C(=O)N/N=C/c2cc(Cl)cc(Cl)c2O)c2cc(Br)ccc2n1`, the growth inhibition in assay [1] is 61.5%; in assay [2] it was 25.4%; in assay [3], 54%; in assay [4], 15.9%; in assay [5], -0.2%; in assay [6], 45%.
In the case of `CC(=O)N1C(=O)C(C)(C2=CC(=O)c3ccccc3C2=O)c2ccc(Br)cc21` (stereo not drawn), the growth inhibition in assay [1] is 76.8% (active); in assay [2], 77% (active); in assay [3], 73.7% (active); in assay [4], 71.8% (active); in assay [5], 87% (active); in assay [6], 67.2%.
For the molecule `CC1=NN2C(=O)C(C)SC2=NC(C)(C)C1` (stereo not drawn), the growth inhibition was -5.6% in assay [1]; -17.9% in assay [2]; -3.15% in assay [3]; 29.2% in assay [4]; -8.2% in assay [5]; -16.3% in assay [6].
On to `CC[C@H]1OC(=O)[C@H](C)[C@@H](OC2CC(C)(OC)C(O)C(C)O2)[C@H](C)[C@@H](OC2OC(C)CC(N(C)C)C2OC(=O)CCC2CCCC2)[C@](C)(O)C[C@@H](C)C(=O)[C@H](C)[C@@H](O)[C@]1(C)O` (stereo partly drawn), for which the growth inhibition in assay [1] is 3.25%; in assay [2], -6.95%; in assay [3], 4.05%; in assay [4], 0.65%; in assay [5] it was 7.3%; in assay [6], -9.55%.
As for `Cc1ccc(C(=N)c2ccccc2Cc2ccccc2)cc1C`, the growth inhibition in assay [1] was -11.7%; in assay [2] it was -2.45%; in assay [3], -15.1%; in assay [4], -12.2%; in assay [5] it was 7.9%; in assay [6] it was -27.9%.
Take `Cc1c2oc3c(C)ccc(C(=O)NCc4cccnc4)c3nc-2c(C(=O)NCc2cccnc2)c(N)c1=O`: the growth inhibition is 42.6% in assay [1]; -0.85% in assay [2]; -6.85% in assay [3]; 7.55% in assay [4]; 2.6% in assay [5]; 13.1% in assay [6].
Regarding `CC(C)(C)OC(=O)NNC(=O)c1ccc([N+](=O)[O-])cc1`, the growth inhibition in assay [1] is 17.2%; in assay [2], -9.8%; in assay [3], -2.5%; in assay [4], 30.6%; in assay [5], 3.75%; in assay [6], 5.8%.
Regarding `ClCCOCCOc1ccccc1Cl`, the growth inhibition in assay [1] was -24%; in assay [2], -13.8%; in assay [3], -8.1%; in assay [4] it was -9.95%; in assay [5], -22.1%; in assay [6] it was -7%.
Take `COC(=O)C(=O)c1c(-c2ccc(O)c(OC)c2)[nH]c2[nH]n(-c3ccccc3)c(=O)c2c1=O`: the growth inhibition is 24.6% in assay [1]; -17.2% in assay [2]; -1.75% in assay [3]; -30.1% in assay [4]; 14.8% in assay [5]; 14.5% in assay [6].
As for `O=C(O)CCCc1ccc2sc3ccccc3c2c1`, the growth inhibition is 47.4% in assay [1]; 32.6% in assay [2]; 27.6% in assay [3]; 50.5% in assay [4]; 24.9% in assay [5]; 76.8% (active) in assay [6].
Take `S=C1NNC2(C(=S)N1)c1ccccc1-c1ccccc12`: the growth inhibition was 32.4% in assay [1]; -11.2% in assay [2]; 14.6% in assay [3]; 5% in assay [4]; 3.2% in assay [5]; 55.4% in assay [6].
As to `CC1(C)OC2COC(CNS(C)(=O)=O)C2O1` (stereo not drawn), the growth inhibition is 12.2% in assay [1]; -12.2% in assay [2]; -9.2% in assay [3]; 5.1% in assay [4]; 2.85% in assay [5]; 28.4% in assay [6].
Turning to `Cc1ccc(N=C(N)N)cc1`, the growth inhibition in assay [1] was -1.25%; in assay [2], 0.3%; in assay [3], 1.05%; in assay [4], 12.3%; in assay [5] it was 0.7%; in assay [6], -1.8%.
As to `CCOC(C)OCCCI` (stereo not drawn), the growth inhibition was -25.8% in assay [1]; -21.3% in assay [2]; 3.5% in assay [3]; -9.7% in assay [4]; -13.3% in assay [5]; 13.2% in assay [6].
With `CCCCCCCCC(C)C`, the growth inhibition in assay [1] is 1.25%; in assay [2], 3.35%; in assay [3] it was -0.3%; in assay [4], 10.8%; in assay [5], 1.65%; in assay [6], -2.65%.
Take `C[N+](C)(C)CC(=O)c1ccc[nH]1`: the growth inhibition was 2.1% in assay [1]; -11.2% in assay [2]; 14.9% in assay [3]; -0.8% in assay [4]; 1.4% in assay [5]; 13.1% in assay [6].

These data come from PubChem BioAssay (NCI).
